According to the supplement of paper PMC6555819:

Columns and labels:
Experiment in all cases: PBM binding z-score (relative to random genomic background probes); higher = stronger binding; sequences stand for … in GC…GCGATTGACAGCGTAGAATGAAGG
[1] = system: FXR:RXRa (NR concentration 270 nM, RXRa partner concentration 90 nM)
Procedure, shortened: (§1)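 Random background probes are the reference for binding z-scores. These scores derive from regression-normalized fluorescence on custom Agilent 4×180K protein-binding microarrays incubated 1 h with ligand-free nuclear receptor dimers. Binding was detected with antibodies against each partner (one per run).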

[2] = system: LXRa:RXRa (NR concentration 270 nM, RXRa partner concentration 90 nM)
Procedure, shortened: as §1

[3] = system: LXRa homodimer (NR concentration 270 nM)
Procedure, shortened: as §1

[4] = system: LXRb:RXRa (NR concentration 270 nM, RXRa partner concentration 90 nM)
Procedure, shortened: as §1

[5] = system: LXRb homodimer (NR concentration 270 nM)
Procedure, shortened: as §1

[6] = system: PPARa:RXRa (NR concentration 270 nM, RXRa partner concentration 90 nM)
Procedure, shortened: as §1

[7] = system: PPARg:RXRa (NR concentration 180 nM, RXRa partner concentration 90 nM)
Procedure, shortened: as §1

[8] = system: PPARg:RXRa 270nM:90nM, anti-RXR (NR concentration 270 nM, RXRa partner concentration 90 nM)
Procedure, shortened: as §1

[9] = system: PPARg:RXRa 30nM:10nM, anti-RXR (NR concentration 30 nM, RXRa partner concentration 10 nM)
Procedure, shortened: as §1

[10] = system: PPARg:RXRa 90nM:30nM, anti-RXR (NR concentration 90 nM, RXRa partner concentration 30 nM)
Procedure, shortened: as §1

[11] = system: PPARg:RXRa DBDmut IVT, anti-RXR (DBD mutation: RXRa K156A/R161A, NR concentration 270 nM, RXRa partner concentration 90 nM)
Procedure, shortened: as §1

[12] = system: PPARg:RXRa IVT, anti-PPARg (NR concentration 270 nM, RXRa partner concentration 90 nM)
Procedure, shortened: as §1

[13] = system: PPARg DBDmut:RXRa IVT, anti-PPARg (DBD mutation: PPARg1 K132A/R137A, NR concentration 270 nM, RXRa partner concentration 90 nM)
Procedure, shortened: as §1

[14] = system: PPARg DBDmut IVT, anti-PPARg (DBD mutation: PPARg1 K132A/R137A, NR concentration 270 nM)
Procedure, shortened: as §1

[15] = system: PPARg homodimer (NR concentration 180 nM)
Procedure, shortened: as §1

[16] = system: PXR:RXRa (NR concentration 270 nM, RXRa partner concentration 90 nM)
Procedure, shortened: as §1

[17] = system: PXR homodimer (NR concentration 270 nM)
Procedure, shortened: as §1

[18] = system: RARa:RXR (NR concentration 270 nM, RXRa partner concentration 90 nM)
Procedure, shortened: as §1

[19] = system: RARa homodimer (NR concentration 270 nM)
Procedure, shortened: as §1

[20] = system: RARb:RXRa (NR concentration 270 nM, RXRa partner concentration 90 nM)
Procedure, shortened: as §1

Sequence | PBM binding z-score [1] | PBM binding z-score [2] | PBM binding z-score [3] | PBM binding z-score [4] | PBM binding z-score [5] | PBM binding z-score [6] | PBM binding z-score [7] | PBM binding z-score [8] | PBM binding z-score [9] | PBM binding z-score [10] | PBM binding z-score [11] | PBM binding z-score [12] | PBM binding z-score [13] | PBM binding z-score [14] | PBM binding z-score [15] | PBM binding z-score [16] | PBM binding z-score [17] | PBM binding z-score [18] | PBM binding z-score [19] | PBM binding z-score [20]
GCGACTGGGGCAGCAGCAGGTTACCATAACTTAA | -0.536 | -0.657 | -0.621 | -0.287 | -1.12 | 0.405 | 0.4 | -0.0757 | -0.451 | -0.719 | 3.5 | 2.23 | -1.15 | -0.983 | -0.687 | -0.502 | -0.939 | -0.19 | -0.8 | 0.608
CCGACTGGGGCAGATAGGTTACCATACCATCCGG | -0.431 | -0.25 | 0.171 | -0.154 | -1.16 | 0.179 | 0.914 | 0.44 | -0.164 | -0.0542 | 1.48 | 1.4 | -1.44 | -0.883 | 0.00162 | -0.407 | -0.499 | 0.117 | -0.193 | 0.804
GTACCAAGGTGCATAGGTCGTTGATGAGTAGGCG | 0.192 | 0.486 | 0.209 | -0.189 | -0.908 | 1.3 | 1.21 | 1.88 | 0.013 | 1.15 | -0.499 | 0.0785 | -0.485 | -0.265 | 0.243 | 0.269 | -0.124 | 1.1 | -0.294 | 0.748
TCTGCTAGGTCAGCGATGGTCAGCTAATCTGCTA | 1.17 | 0.657 | -0.944 | 0.271 | -0.838 | 1.66 | 0.772 | 1.62 | 1.56 | 1.29 | 3.18 | 3.05 | -0.711 | -0.258 | 0.723 | 0.17 | -1.61 | 1.31 | -1.26 | 3.33
TCTCGGAGGACACGAACGTCAGAGCTTTCCAGAG | 0.0459 | 0.0114 | -0.625 | -0.532 | -1.31 | 0.0688 | 0.0947 | 0.795 | 1.95 | 1.18 | 0.985 | -0.0503 | -0.617 | -1.23 | -1.43 | -0.256 | -0.522 | -0.0977 | -1.21 | 1.35
CCTACTGGGCCACGCAAGGTCATTGATTCAGTGA | 2.92 | 3.83 | 2.79 | 2.39 | -0.438 | 3.32 | 2.94 | 3.26 | 1.18 | 2.34 | 5.58 | 5.36 | 0.0336 | 0.776 | 2.02 | 4.51 | 1.84 | 3.48 | 0.546 | 2.81
TCGAGTAGGTTAGGGGCAGTCAGAATGGCGTCGA | 0.232 | 0.211 | -0.0968 | 0.86 | -0.416 | 1.11 | 0.492 | 1.58 | 0.558 | 1.36 | 2 | 1.49 | -0.663 | -0.988 | 0.763 | 0.184 | 0.227 | 0.265 | -0.345 | 1.08
CCTAGCAGGCCAAGGTCACTCAAGCATTTCGCTT | 3.06 | 2.72 | 0.474 | 2.51 | -0.42 | 3.34 | 1.14 | 2.44 | -0.0507 | 1.65 | 2.14 | 1.93 | -1.42 | -0.849 | 1.92 | 3.35 | 0.64 | 3.65 | 0.757 | 3.55
CCGAGTAGGTCATGGGGCATTCAGGCAACGGTGA | 4.82 | 3.04 | 0.422 | 2.42 | -0.503 | 4.92 | 8.14 | 7.29 | 6.6 | 7.69 | 5.78 | 6.73 | 0.331 | -0.486 | 2.5 | 2.15 | -0.103 | 3.58 | 0.815 | 3.78
TCACGGAGGACACGAAGGTCAGAGCTTTCCAGAG | 1.21 | 1.07 | 0.259 | 0.963 | -1.12 | 1.99 | 0.712 | 1.52 | 2.16 | 1.87 | 1.52 | 0.826 | -1.19 | -0.604 | 1.45 | 1.98 | 1.22 | 2.3 | 0.266 | 3.44
CCTAGTTTGTCAAGGTCACACACGCTATAGGTAC | 4.49 | 4.38 | 3.27 | 3.87 | 1.42 | 4.14 | 2.44 | 2.78 | 0.971 | 1.93 | 1.6 | 2.96 | 1.92 | 1.48 | 4.48 | 4.71 | 5.83 | 4.57 | 2.66 | 4.18
CCGACTGGGGCAAAGGTTAGCATACTCAGTACGA | 0.945 | 0.762 | -0.315 | 1.27 | -1.29 | 4.88 | 10.7 | 8.69 | 9.08 | 9.54 | 4.94 | 4.9 | -0.151 | -1.37 | 1.58 | 1.47 | -0.542 | 2.78 | -0.0647 | 1.99
AGAGCGAGGGCACGCTGAGTTGATAGCAGAGTAG | 0.547 | 0.397 | -0.567 | -0.142 | -1.31 | 1.17 | 0.555 | -0.0392 | -0.58 | -0.152 | 0.897 | 1.26 | -0.714 | -1.28 | 0.251 | 1.05 | -0.217 | 0.737 | -0.451 | 2.47
TCTTTTAGTTGATTAGGGCAACCGAAACAGCGGA | 1.17 | 0.955 | 0.422 | 0.976 | 2.11 | 1.45 | 0.152 | 2.66 | 4.27 | 3.34 | 2.25 | 2.54 | 2.77 | 2.73 | 1.2 | 0.77 | 0.929 | 0.951 | 1.25 | 1.79
GGAACGAGGGCAAGTTGATCGCAGAGTTTGATGG | 0.747 | 0.257 | -0.518 | 0.128 | -0.392 | 1.6 | 0.859 | 0.878 | -0.211 | 0.517 | 3.49 | 2.88 | 0.162 | -0.887 | -0.254 | 0.576 | -0.0478 | 0.607 | -0.361 | 2.51
